Screens from PubChem.
Shown are actives, neighbours in structure and some others; about 5.7% of the full set was active somewhere.
KB-V1 cytotox: qHTS assay for MDR1-selective chemotherapeutics: Primary screen using the drug-selected MDR subline cells KB-V1; KB-V1 MDR cells viability, CellTiter-Glo, 72 h; Potency, µM (highest dose often 46.1 µM), usual class: cytotoxic; 400,000 compounds, 3.4% hits; further: nearly all actives have a fitted effect of over 60% in size
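Cytotoxicity toward P-gp-expressing KB-V1 cells was determined as loss of CellTiter-Glo luminescence after 72 h at 37 degrees C. Compounds were tested in quantitative HTS format across a concentration range, with curves fitted to normalized data.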
HT1080 IDH1KD tx: qHTS for induction of synthetic lethality in tumor cells producing 2HG: qHTS for the HT-1080-IDH1KD cell line; HT-1080 IDH1 knockdown viability, ATP luminescence, 48 h; Potency, µM (top dose mostly 46.1 µM), most hits filed as cytotoxic; 360,000 compounds, 2% hits; AID 686971, 2013
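HT-1080-IDH1KD cells (IDH1 knocked down), 750/well in RPMI with 5% FBS, treated with compound 48 h at 37 degrees C. Viability by CellTiter-Glo luminescence, normalised to DMSO and no-cell wells; concentration-response curves classed.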
HT1080-NT tox: qHTS for induction of synthetic lethality in tumor cells producing 2HG: qHTS for the HT-1080-NT fibrosarcoma cell line; Potency, µM (top dose mostly 46.1 µM), hits mostly cytotoxic; HT-1080-NT fibrosarcoma viability, CellTiter-Glo ATP luminescence, 48 h; 360,000 compounds, 1.6% hits;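 further: NT is the 2HG producing partner of a matched IDH1 knockdown line; nearly all actives have a fitted effect of over 55% in size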
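Compounds were tested in concentration-response format on HT-1080-NT cells for 48 hours at 37 degrees C. Cell viability came from CellTiter-Glo luminescence; curves were classified by r2, response magnitude and activity.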
KB-3-1 cytotox: qHTS assay for MDR1-selective chemotherapeutics: Primary screen using the parental adenocarcinoma cell KB-3-1. KB-3-1 viability, CellTiter-Glo ATP luminescence, 72 h. 400,000 compounds, 1.4% hits. Potency, µM (series often up to 46.1 µM), usual class: cytotoxic; further: nearly all actives have a fitted effect of over 60% in size
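KB-3-1 parental drug-naive adenocarcinoma cells in DMEM/10% FBS, incubated 72 h at 37 C with pin-transferred compounds across a concentration series. Viability by CellTiter-Glo luminescence; concentration-response curves fitted after normalization.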
Numbers stand for hits; – = inactive; ? = inconclusive; · = no result shown. The call rests on the fitted dose curve; in most records, active means well fitted curve in the direction sought with a large enough effect; inconclusive means small, poorly fitted or top-dose-only effect, or another doubt; inactive means no such curve, though single readings can be large; an effect the other way counts as inactive or inconclusive.

SMILES	KB-V1 cytotox	HT1080 IDH1KD tx	HT1080-NT tox	KB-3-1 cytotox
Cc1nn2c(N3CCN(C)CC3)cc(C(C)(C)C)nc2c1-c1ccccc1	?	16µM	21µM	?
O=c1[nH]/c(=C/c2ccc3c(c2)OCO3)c(=O)[nH]/c1=C\c1ccc2c(c1)OCO2	–	·	·	?
CCCNC(=O)Cn1nc(-c2ccc(OC)cc2)c2cnc3ccc(F)cc3c21	–	·	·	–
Cn1c(=O)c2c(nc(NCCO)n2CCCc2ccccc2)n(C)c1=O	–	–	–	–
COc1ccccc1-c1cc2nc(C)c(CCC(=O)NCCc3cccc(C)c3)c(C)n2n1	–	·	·	–
COc1ccc(Nc2oc(-c3ccc(Cl)cc3)nc2C#N)cc1	?	?	?	4.6µM
CN(C)c1ccc(/C=C2\SC(=O)N(CC(O)Cn3c4ccccc4c4ccccc43)C2=O)cc1 (stereo unspecified)	–	?	–	?
COc1cccc(NC(=O)Cn2c(=O)n(-c3ccc(C)cc3)c(=O)c3ccc(C(=O)NCc4ccco4)cc32)c1	–	·	·	–
COc1ccc(C2c3[nH]c4ccccc4c3CCN2Cc2cccn2-c2ncccn2)cc1C (stereo unspecified)	?	23.1µM	25.9µM	?
COc1ccc(C(C#N)=Cc2ccccc2OC)cc1	8.2µM	?	?	16.4µM
O=c1ncccn1C1OC(CO)C(O)C1O (stereo unspecified)	–	–	–	–
CC(C)CC(c1nnnn1Cc1ccco1)N1CCN(c2cccc(Cl)c2)CC1 (stereo unspecified)	?	–	–	10µM
CCOCCOC(=O)c1[nH]c2c(c1C)C(=O)CC(c1ccccc1)C2 (stereo unspecified)	1µM	0.26µM	0.15µM	0.92µM
O=C1/C(=C/c2ccc(O)c(O)c2)SC(=S)N1Nc1ccccc1	–	?	?	?
CCc1ccc(-c2cn(-c3nc(C)cc(C)n3)c(=N)o2)cc1	?	–	–	21µM
COc1cc(Cn2c(-c3nonc3N)nc3ccccc32)ccc1C	5.2µM	1.8µM	3.7µM	4.6µM
Cc1ccccc1C(=O)NC(=S)N(C)C1CCCCC1	–	–	–	–
CCOc1ccc(CNC(=O)c2ccc(Sc3ccc(Cl)cc3)c(NC(C)=O)c2)cc1	8.2µM	?	–	?
CCN(CC)c1ccc2c(Cl)c(Br)c(=O)oc2c1	?	21µM	18µM	?
CCN(CC)S(=O)(=O)c1ccc(N2CCN(c3cccc(OC)c3)CC2)c([N+](=O)[O-])c1	2.9µM	?	–	–
CC(C)OC(=O)c1c(NC(=O)c2cc3nc(-c4ccccc4)cc(C(F)(F)F)n3n2)sc2c1CCCC2	–	·	·	–
O=C1C=C(c2ccc3ncccc3c2)C[C@@H](c2ccc3c(c2)OCO3)C1	?	8.2µM	10µM	?
CC(C)(C)C1CCc2onc(C(=O)Nc3cnn(Cc4ccc(F)cc4)c3)c2C1 (stereo unspecified)	2.6µM	?	–	–
CC(Oc1ccccc1)C(=O)Nc1nc2c(s1)C(=O)CC(C)(C)C2 (stereo unspecified)	–	–	–	–
COc1ccc(S(=O)(=O)Nc2ccc3cn[nH]c3c2)cc1C	?	–	–	–
SMILES	KB-V1 cytotox	HT1080 IDH1KD tx	HT1080-NT tox	KB-3-1 cytotox
CCCc1cc(=O)[nH]c(Nc2ccccc2O)n1	–	·	·	–
CC1CCN(c2nc(-c3ccc(C(C)(C)C)cc3)nc3ccccc23)CC1	–	·	·	–
Cc1cc2ccccc2c[n+]1C1CCCCC1	–	·	·	4.6µM
COc1ccc(S(=O)(=O)Nc2cc3c(C(C)=O)c(C)oc3c3ccccc23)cc1	2.1µM	0.52µM	1.3µM	2.1µM
Cc1cccc(C)c1-n1nnnc1C(c1ccnc2ccccc12)N(CCN(C)C)Cc1ccccc1 (stereo unspecified)	?	21µM	21µM	?
CN(C)c1ccc(NC2=C(Cl)C(=O)c3ccccc3C2=O)cc1	–	2.31µM	3.26µM	?
CCNC(=S)Nc1ccc2cn[nH]c2c1	–	–	–	–
Cc1nc2ccccc2n1CC(=O)NC1CCCC1	–	–	–	–
Cc1ccc(-c2nnc(SCC(=O)NC3CCCC3)nc2-c2ccc(C)cc2)cc1	–	·	·	–
O=C(c1ccccc1)c1coc2c1C(=O)c1ccccc1C2=O	–	18µM	16µM	–
COC(=O)CC1(C(=O)OC)Oc2ccc(Br)cc2C(=O)N1c1ccc(Br)cc1Cl (stereo unspecified)	18.4µM	14.6µM	14.6µM	?
COc1ccccc1N1C(=O)c2cccc3c(N(C)CCO)ccc(c23)C1=O	–	–	–	–
